rCAG RNA binder: r(CAG) repeat RNA binding; TO-PRO-1 dye displacement fluorescence; inhibition, % at 3 µM; hit rate 1.3% among 370,000; AID 651821;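 active = inhibition above the plate cutoff, the mean of all test compounds on that plate plus 3 SD, cut at about 35% in these data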;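 note: higher means more dye released from RNA so lower well fluorescence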
GRIN3A LBD mod: modulators (binders) of human NR3A ligand-binding domain | NR3A LBD differential scanning fluorimetry, Tm shift; 0% = protein alone, 100% = glycine-bound protein | Tm shift relative to glycine control, % at 25 µM | hit rate 2.5% among 340,000;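 active = melting temperature shift of at least 10% of the positive control shift, at one fixed dose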
AHR activator: activates the human aryl hydrocarbon receptor. activation, % at 5 µM. P35869. AHR-responsive luciferase reporter cells, luminescence. hit rate 2.5% among 320,000; in the data active = activation above about 47%
KLK7 zymogen act: proKLK7 (human) activation, primary screen; P49862; hit rate 0.9% among 370,000; purified proKLK7, EDANS-DABCYL substrate fluorescence; 100% is mature enzyme control, 0% vehicle; activation, % at 7 µM;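 active = activation above the mean of all tested compounds plus 3 SD, computed per campaign excluding outliers beyond control limits, cut at about 13% in these data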
Target sequence (P49862 whole entry, looked up): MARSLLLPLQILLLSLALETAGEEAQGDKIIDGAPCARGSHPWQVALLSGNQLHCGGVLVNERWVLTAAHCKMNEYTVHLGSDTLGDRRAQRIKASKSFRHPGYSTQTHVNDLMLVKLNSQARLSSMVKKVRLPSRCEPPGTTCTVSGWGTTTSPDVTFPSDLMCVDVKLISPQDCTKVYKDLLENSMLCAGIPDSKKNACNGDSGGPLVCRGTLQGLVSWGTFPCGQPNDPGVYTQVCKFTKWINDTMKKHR
ADAM17 inh: inhibits human ADAM17; P78536; recombinant ADAM17, EDANS/DABCYL FRET peptide cleavage; inhibition, % at 6.95 µM; hit rate 0.83% among 370,000; AID 720648;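 active = inhibition above the mean of compounds lying between control limits plus 3 SD, set per campaign, cut at about 8.5% in these data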
ADAM10 inh: inhibitors of human ADAM10 | inhibition, % at 7 µM | hit rate 0.62% among 370,000 | AID 720582 | O14672 | recombinant ADAM10, EDANS/DABCYL FRET peptide cleavage, 3 h;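 active = inhibition above a per-campaign cutoff equal to the mean of compounds falling between control-based bounds plus 3 SD, cut at about 20% in these data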
KLK7 act conf: proKLK7 activation, confirmation; activation, % at 7 µM; purified proKLK7, EDANS-DABCYL substrate fluorescence; scaled: vehicle 0, mature enzyme 100; AID 686949; shares compounds with KLK7 zymogen act; hit rate 68% among 3,200;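 active = activation, as change over the incubation, above the mean of all tested compounds plus 3 SD, cut at about 13% in these data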
EDANS-DABCYL int: optically interferes with EDANS-DABCYL signal, flagging KLK7 hits. shares compounds with KLK7 zymogen act. EDANS-DABCYL substrate fluorescence interference, no enzyme, 4 h; solvent 0%, active enzyme control 100%. activation, % at 7 µM. hit rate 80% among 3,200;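 active = activation above the all-compound mean plus 3 SD, ignoring values outside control-based bounds, cut at about 4.8% in these data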;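 note: value is the 4 h activation minus the activation read at time zero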
K7 EDANS ctr: optically interferes with EDANS-DABCYL fluorescence, kallikrein-7 activator counter-screen. shares compounds with KLK7 zymogen act. EDANS-DABCYL peptide fluorescence interference, no enzyme. EC50, µM. hit rate 20% among 250;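 active = compounds that raise the fluorescence signal in this interference counterscreen, with EC50 at or below 10 µM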;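 note: intact quenched peptide substrate alone read at 355 nm excitation and 520 nm emission; signal is fluorescence gain from T0 to T4 after four hours at room temperature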
Numbers stand for hits; - = inactive; . = no result given. Rows were chosen to be rich in hits. Some 7% of all compounds tested hit in one or more screens of this group.

SMILES	rCAG RNA binder	GRIN3A LBD mod	AHR activator	KLK7 zymogen act	ADAM17 inh	ADAM10 inh	KLK7 act conf	EDANS-DABCYL int	others
O=C1CCC2(CCC(c3ccccc3)CC2)N1CCO (centres undefined)	-	.	.	-	-	-	.	.
Nc1cccc2c1C(=O)N(C(=O)c1cccc(S(=O)(=O)N3CCCCCC3)c1)C2=O	-	-	-	19.0	-	-	257.8	269.1
CC(C)(C)C(=O)Nc1ccc(C(=O)Nc2cccc(Oc3ccc(C(=O)O)c(C(=O)O)c3)c2)cc1	-	-	-	-	-	-	.	.
COCCCn1c(C(=O)N2CCOCC2)cc2c(=O)n3ccccc3nc21	-	-	-	47	-	-	72	80
O=C(O)CCCC(=O)N1CCN(c2nc(-c3ccccc3)c3ccccc3n2)CC1	-	-	-	16	-	-	-	8.0
O=C1CCCC2=C1C(c1ccc(O)cc1)c1c(ccc3ccccc13)N2 (centres undefined)	-	-	-	20	-	-	-	-
COc1ccc2c(c1)c1ncn(CCN3CCNCC3)c(=O)c1n2C	-	-	-	25	-	-	18	17
CCOC(=O)c1cnc2c(C(=O)OC)cccc2c1NCc1ccco1	-	-	-	14.3	-	-	14.6	7.3	K7 EDANS ctr=-
COc1ccc(S(=O)(=O)N2CCCC2CNC(=O)C(=O)NC2CCCC2)cc1 (centres undefined)	-	.	.	-	-	-	.	.
CCCCc1c(-c2ccccc2OC)ncn1Cc1ccccc1F	-	.	.	-	-	-	.	.
c1ccc(CNC2CCC23CCC(c2ccccc2)CC3)cc1 (centres undefined)	-	.	.	-	-	-	.	.
O=C(c1ccccc1OCc1ccccc1)N(Cc1ccccn1)CC1CCCO1 (centres undefined)	-	.	.	-	-	-	.	.
Cn1c2ccccc2c2ncn(Cc3ccc(F)cc3)c(=O)c21	-	-	-	-	-	-	.	.
CCOC(=O)CC[C@H]1CC[C@]2(CCCN(C(=O)C3CCCC3)C2)O1	-	.	.	-	-	-	.	.
O=c1[nH]c(-c2ccccc2)cn1C1CCN(Cc2ccc(-c3nc4ccc(Br)cc4nc3-c3ccccc3)cc2)CC1	-	.	.	-	-	-	.	.
O=[N+]([O-])c1cc(Cl)ccc1N1CCOCC1	-	-	-	-	-	-	.	.
CCCCn1c(SCC(=O)Nc2ccc(OC)cc2)nc2ccc(N3CCOCC3)cc2c1=O	-	-	-	17	-	-	-	-
COC(=O)C1=C(C)N(CC(C)C)C(=S)NC1c1ccc(Cl)cc1 (centres undefined)	-	.	.	-	-	-	.	.
N#Cc1c(-c2ccco2)cc(-c2ccccn2)nc1N	-	-	-	13	-	-	41	40
Cn1c2nc(=O)[nH]c(=O)c-2cc2ccccc21	-	-	.	70	-	-	67	65
O=C(/C=C/Nc1ccccc1)c1ccccc1	-	.	-	-	-	-	.	.
COc1ccc2c(c1)SCCC2=O	-	-	-	-	-	-	.	.
COc1cccc(CNC(=O)[C@H]2CCCN2C(=O)[C@H]2CCCN2S(=O)(=O)c2cccc(C)c2)c1	-	.	.	-	-	-	.	.
CCNc1nc(N)c(C(=C(C#N)C#N)c2ccccc2)s1	-	-	-	33	-	-	139	139
O=C1/C(=C/c2cccc(F)c2)Oc2cc(O)ccc21	-	-	-	21	-	-	56	79
SMILES	rCAG RNA binder	GRIN3A LBD mod	AHR activator	KLK7 zymogen act	ADAM17 inh	ADAM10 inh	KLK7 act conf	EDANS-DABCYL int	others
Cc1cc(C)c2c(N)c(C(=O)NN3CC(=O)N(c4cccc(Cl)c4)CC3=O)sc2n1	-	-	-	13	-	-	-	-
NC(=O)N/N=C/c1cc(Br)ccc1OC(=O)c1ccccc1	-	-	-	17	-	-	14	13
CCOC(=O)c1cc(C(=O)OCC)c2ccccn2c1=O	-	-	-	55	-	-	57	68
O=C(Cc1ccc(NC(=O)C2CCCN(C(=O)c3ccccc3)C2)cc1)Nc1cccc(C(=O)N2CCCC2)c1 (centres undefined)	-	.	.	-	-	-	.	.
COc1ccc2oc3cc(NCCN(C)C)ccc3c(=O)c2c1	-	.	.	66	-	-	80	79
Cc1cc(C)c2c(N)c(C(=O)NN3CC(=O)N(c4ccccc4)CC3=O)sc2n1	-	-	-	109	-	-	32	38
N#Cc1c(-c2cccnc2)cc(-c2ccccc2)nc1N	-	-	-	13	-	-	14	13
CCSc1nc2c(c(=O)[nH]1)C(c1ccc(C)cc1)C1=C(CCCC1=O)N2 (centres undefined)	-	-	-	17	-	-	-	-
CCOC(=O)C1CCN(C(=O)c2cc3c(=O)n4ccccc4nc3s2)CC1	-	-	-	42	-	-	68	71
CCN1C=C(C(=O)OC)C(c2cccc(C)c2)C(C(=O)OC)=C1	-	-	-	40.2	-	-	-	-
Cc1ccc(O)c(C(=O)c2cnn(C(=O)Cc3csc(C)n3)c2)c1	-	-	-	19.8	-	-	53.6	52.7
O=C(Nc1c(-c2ccc(F)cc2)nc2ncccn12)C1CC1	-	.	.	24.8	-	-	36.1	37.6
COC(=O)c1ccc(Oc2ccc(S(=O)(=O)N3CCCCC3)cc2N)cc1	-	-	-	-	-	-	.	.
CC(C)(C)OC(=O)[C@H](Cc1ccccc1)NC(=O)c1nc[nH]c1C(=O)N[C@@H](Cc1ccccc1)C(=O)OC(C)(C)C	-	-	-	-	-	-	.	.
CNC(C)C#Cc1ccc2oc3cccc(OC)c3c(=O)c2c1 (centres undefined)	-	-	-	34	-	-	-	12
CN(C)CCN(C(=O)c1ccc(N2C(=O)CCC2=O)cc1)c1nc2cc3c(cc2s1)OCCO3	-	.	-	-	-	-	.	.
COCC(C)OC(=O)c1c(N)n(CC(C)C)c2nc3ccccc3nc12 (centres undefined)	-	-	-	59	-	-	-	-
CCOC(=O)C1=CCN(S(=O)(=O)c2ccc([N+](=O)[O-])cc2)C1c1ccc(C)cc1 (centres undefined)	-	.	.	-	-	-	.	.
CCOP(=O)(OCC)c1nc(-c2ccccc2Cl)oc1N1CCOCC1	-	-	-	-	-	-	.	.
COc1ccc(/C=N/NC(=O)c2nnn(-c3nonc3N)c2-c2cccs2)cc1OC	-	-	-	32	-	-	217	353
CCOC(=O)N1CCN(C(=O)C[C@@H]2C[C@@]3(C(=O)OC)CC(C)(C)CC=C3N(Cc3ccccc3)C2=O)CC1	-	.	.	-	-	-	.	.
N=c1c(C(=O)NCCc2ccccc2)cc2c(=O)n3ccccc3nc2n1CC1CCCO1 (centres undefined)	-	-	-	99	-	-	-	7.7
Nc1ccc(-c2nnc(-c3ccc(N)cc3)o2)cc1	-	-	-	18	-	-	36	44
